The list is not random: actives were taken first. Their share in the collection is about 2.4%.
Pol beta inh-1 – qHTS Assay for Inhibitors of DNA Polymerase Beta | P06746 | Pol beta primer extension/strand displacement, fluorescence kinetic | Potency, µM (titrated, usually from 114 µM), hits mostly inhibitors | hit rate 1.3% among 340,000
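10 nM enzyme + cpd, 15 min RT; start with substrate 50 nM final; read 0 min and after 10 min RT. Corrected, normalized data; 4-parameter Hill curve fit.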
Pol iota inh – qHTS for Inhibitors of Polymerase Iota | Potency, µM (top dose mostly 115 µM), usual class: inhibitors | hit rate 1% among 390,000 | Pol iota fluorescent replication assay, 10 min | DNA polymerase iota (Homo sapiens), Q9UNA4
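Pol iota at 10 nM preincubated 15 min with compounds at room temperature; reaction started with fluorescent substrate, 50 nM final. Fluorescence read kinetically at 0 and 10 min; buffer-only wells as negative control.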
WRN helicase inh-1 – qHTS for Inhibitors of WRN Helicase; Potency, µM (series often up to 114 µM), actives largely listed as inhibitors; WRN helicase unwinding, fluorescent forked duplex, kinetic; hit rate 0.46% among 360,000; further: nearly all actives have a fitted effect of over 55% in size
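Enzyme (20 nM final) and test compound sit together 15 min at room temperature before substrate addition. Substrate is a single-forked duplex oligonucleotide (100 nM) labelled with fluorophore and quencher, with 2 mM ATP; helicase unwinding raises red fluorescence, read kinetically.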
Pol eta inh-1 – qHTS for Inhibitors of Polymerase Eta | DNA polymerase eta (Homo sapiens), Q9Y253 | AID 588591, 2011 | Potency, µM (doses to about 114 µM), hits mostly inhibitors | hit rate 1.2% among 390,000 | recombinant Pol eta, fluorescent DNA replication assay
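Pol eta (10 nM) was preincubated with compounds for 15 min at room temperature, after which fluorescent replication substrate (50 nM final) was added to start the reaction. Fluorescence was read kinetically at 0 and 10 min.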
FEN1 inh-1 – qHTS Assay for the Inhibitors of Human Flap endonuclease 1 (FEN1) | Recombinant FEN1 flap cleavage, fluorescence, 15 min | Potency, µM (titrated, usually from 114 µM), most hits filed as inhibitors | hit rate 0.35% among 390,000; further: nearly all actives have a fitted effect of over 65% in size
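Enzyme 10 nM, 15 min RT preincubation with compound; start with substrate 50 nM final; reads at 0 and 15 min; qHTS titration, four-parameter Hill fit.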
Pol kappa inh-1 – qHTS for Inhibitors of Polymerase Kappa. DNA polymerase kappa (Homo sapiens), Q9UBT6. purified Pol kappa, fluorescent DNA synthesis assay, 10 min. Potency, µM (highest dose often 107 µM), most hits filed as inhibitors. hit rate 0.53% among 400,000. AID 588579, 2011
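10 nM Pol kappa was preincubated with compounds for 15 min at room temperature. Reaction started with 50 nM (final) substrate. Fluorescence read kinetically at 0 and 10 min.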
Pol beta inh-2 – Inhibitors of DNA Polymerase Beta: Hit validation. hit rate 87% among 250. Potency, µM, usual class: inhibitors. Pol beta primer extension/strand displacement, fluorescence kinetic. AID 540280, 2011. shares compounds with Pol beta inh-1; calls by dose curve
Klenow inh – Inhibitors of DNA Polymerase Beta: Hit Validation in Klenow Fragment Assay. shares compounds with Pol beta inh-1. Klenow exo- polymerase counter-screen, fluorescent DNA substrate. activity change, negative = inhibition, % at 57.1 µM. 250 tested, under 10 active
HIV RT counter – Inhibitors of DNA Polymerase Beta: Hit Validation in HIV-RT Assay. HIV-1 RT polymerase activity, counter-screen. 250 tested, under 10 active. activity % (negative = inhibition, positive = activation), % at 57.1 µM. shares compounds with Pol beta inh-1
POLB valid – Inhibitors of DNA Polymerase Beta: Hit Validation in Radiolabeled Extension Assay; hit rate 91% among 110; shares compounds with Pol beta inh-1; inhibition, % at 10 µM; radiolabeled primer extension gel assay, phosphorimager; AID 540325, 2011;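 active means inhibition at 10 µM of 30% or more; inconclusive means no clear call, values can overlap the other calls; inactive means inhibition at 10 µM under 30%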
POLI cherry-pick – qHTS for Inhibitors of Polymerase Iota: Confirmatory Assay for Cherry-picked Compounds; shares compounds with Pol kappa inh-1; Pol iota primer extension, TAMRA/BHQ fluorescence; Potency, µM, usual class: inhibitors; hit rate 77% among 1,500; AID 720496, 2013
Pol kappa inh-2 – qHTS for Inhibitors of Polymerase Kappa: Confirmatory Assay for Cherry-picked Compounds; shares compounds with Pol eta inh-1; purified Pol-kappa, fluorescent strand-displacement substrate; Potency, µM, hits mostly inhibitors; hit rate 76% among 920; AID 720501, 2013
Pol eta inh-2 – qHTS for Inhibitors of Polymerase Eta: Confirmatory Assay for Cherry-picked Compounds; shares compounds with Pol eta inh-1; Potency, µM, most hits filed as inhibitors; Pol eta primer extension, TAMRA/BHQ fluorescence, 10 min; hit rate 64% among 2,600
FEN1 inh-2 – qHTS Assay for the Inhibitors of FEN1: Confirmatory Assay for Cherry-picked Compounds. shares compounds with FEN1 inh-1. FEN1 flap cleavage, TAMRA/BHQ2 fluorogenic DNA substrate. Potency, µM, actives largely listed as inhibitors. hit rate 79% among 880. AID 720498, 2013; further: nearly all actives have a fitted effect of over 60% in size
WRN helicase inh-2 – qHTS for Inhibitors of WRN Helicase: Confirmatory Assay for Cherry-picked Compounds; shares compounds with WRN helicase inh-1; WRN helicase DNA unwinding, fluorescence kinetic; Potency, µM (highest dose often 57.1 µM), usual class: inhibitors; hit rate 63% among 610; AID 720497, 2013; further: nearly all actives have a fitted effect of over 65% in size
TO displacement – qHTS for Inhibitors of WRN Helicase: Thiazole Orange DNA Binding Counterscreen; shares compounds with WRN helicase inh-1; thiazole orange DNA binding displacement, fluorescence; Potency, µM (highest dose often 57.1 µM), usual class: inhibitors; hit rate 10% among 610;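 further: drop in dye fluorescence marks compound binding to DNA; nearly all actives have a fitted effect of over 60% in size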
BLM counter – qHTS for Inhibitors of WRN Helicase: BLM Helicase Counterscreen for WRN Inhibitors; shares compounds with WRN helicase inh-1; Recombinant BLM helicase DNA unwinding, red fluorescence; Potency, µM (titrated, usually from 57.1 µM), usual class: inhibitors; hit rate 60% among 610; AID 720503, 2013; further: nearly all actives have a fitted effect of over 60% in size
Target sequence (P54132 whole entry, looked up): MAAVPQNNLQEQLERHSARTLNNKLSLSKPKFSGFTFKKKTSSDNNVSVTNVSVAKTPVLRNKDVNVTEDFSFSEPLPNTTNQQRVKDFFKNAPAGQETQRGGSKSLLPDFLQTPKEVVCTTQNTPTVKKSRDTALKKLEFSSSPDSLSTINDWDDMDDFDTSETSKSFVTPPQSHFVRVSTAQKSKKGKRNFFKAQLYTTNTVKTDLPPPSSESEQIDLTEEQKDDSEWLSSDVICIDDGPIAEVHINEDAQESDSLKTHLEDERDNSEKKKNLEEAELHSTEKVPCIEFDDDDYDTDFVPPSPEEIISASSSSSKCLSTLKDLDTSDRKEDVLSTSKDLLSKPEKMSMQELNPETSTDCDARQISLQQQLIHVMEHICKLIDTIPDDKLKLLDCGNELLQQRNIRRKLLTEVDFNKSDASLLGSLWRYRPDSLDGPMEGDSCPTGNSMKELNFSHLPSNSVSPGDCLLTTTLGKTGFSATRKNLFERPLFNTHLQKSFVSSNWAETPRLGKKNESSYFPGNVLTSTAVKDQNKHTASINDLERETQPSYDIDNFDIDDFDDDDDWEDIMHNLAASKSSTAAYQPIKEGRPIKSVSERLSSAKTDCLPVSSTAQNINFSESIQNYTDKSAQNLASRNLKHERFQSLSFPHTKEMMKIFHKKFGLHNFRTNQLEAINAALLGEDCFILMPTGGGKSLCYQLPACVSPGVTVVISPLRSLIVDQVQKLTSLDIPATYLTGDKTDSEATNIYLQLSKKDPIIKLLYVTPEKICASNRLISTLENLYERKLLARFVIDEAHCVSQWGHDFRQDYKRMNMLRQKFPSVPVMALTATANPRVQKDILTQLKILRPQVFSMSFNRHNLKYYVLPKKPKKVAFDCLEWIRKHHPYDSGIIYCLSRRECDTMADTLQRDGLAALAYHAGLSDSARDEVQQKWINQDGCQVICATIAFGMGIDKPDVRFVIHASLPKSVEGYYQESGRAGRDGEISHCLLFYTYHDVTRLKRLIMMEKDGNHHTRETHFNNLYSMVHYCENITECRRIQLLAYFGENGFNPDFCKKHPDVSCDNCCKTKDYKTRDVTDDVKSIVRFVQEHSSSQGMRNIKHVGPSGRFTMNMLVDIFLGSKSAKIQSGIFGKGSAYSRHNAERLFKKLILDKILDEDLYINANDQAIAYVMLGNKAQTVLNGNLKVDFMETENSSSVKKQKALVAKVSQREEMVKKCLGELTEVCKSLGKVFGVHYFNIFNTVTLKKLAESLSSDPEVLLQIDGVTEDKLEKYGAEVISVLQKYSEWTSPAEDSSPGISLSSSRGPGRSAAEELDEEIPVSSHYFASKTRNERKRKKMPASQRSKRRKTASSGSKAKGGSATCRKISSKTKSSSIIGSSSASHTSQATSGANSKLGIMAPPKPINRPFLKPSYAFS
A number is an active result; i = inactive; ? = inconclusive; nt = no result given; [ ] = remark or other dose. Unless noted, the call rests on the fitted dose curve; in most records, active means well fitted curve in the direction sought with a large enough effect; inconclusive means small, poorly fitted or top-dose-only effect, or another doubt; inactive means no such curve, though single readings can be large; an effect the other way counts as inactive or inconclusive.

SMILES | Pol beta inh-1 | Pol iota inh | WRN helicase inh-1 | Pol eta inh-1 | FEN1 inh-1 | Pol kappa inh-1 | Pol beta inh-2 | Klenow inh | HIV RT counter | POLB valid | POLI cherry-pick | Pol eta inh-2 | others
Cc1cccnc1NC(=S)NC(=O)/C=C/c1ccco1 | i | ? | i | ? | i | i | nt | nt | nt | nt | nt | nt
CC1=C(C(=O)OC(C)C)C(c2ccc(Cl)cc2)n2c(s/c(=C\c3ccc(OCC(=O)O)cc3)c2=O)=N1 (configuration not stated) | 3.55µM | ? | i[11.6 µM] | 8.91µM | ? | i | 7.08 | i | i | nt | 37.7 | 60.1 | FEN1 inh-2=67.5
N#Cc1c(NC(=O)CSc2ncnc3sccc23)oc(-c2ccco2)c1-c1ccco1 | 10µM | ? | ? | 14.1µM | ? | 44.7µM | 28.2 | i | i | 92.8 | 42.3 | 19 | Pol kappa inh-2=6.7;FEN1 inh-2=67.5
COc1ccc(-c2nnc(Nc3ccc(S(=O)(=O)Nc4nccs4)cc3)c3ccccc23)cc1 | 1.8µM | 20µM | 50µM | 32µM | ? | 50µM | 7.9 | i | i | nt | ? | 43 | Pol kappa inh-2=34
CC1=NN(c2ccc(F)cc2)C(=O)C1C(c1cccc(O)c1)c1c(C)[nH]n(-c2ccc(F)cc2)c1=O (configuration not stated) | i | i | ? | i | i | i | nt | nt | nt | nt | nt | nt | WRN helicase inh-2=i;TO displacement=i;BLM counter=i
O=C1N=c2ccccc2=C1c1sc(Nc2ccc(O)cc2)nc1O | 20µM | 8.91µM | ? | 31.6µM | ? | 35.5µM | 7.94 | i | i | nt | 47.4 | ? | Pol kappa inh-2=16.8;FEN1 inh-2=75.7
Cn1nnnc1SCC(=O)Nc1nc2c(s1)CCCC2 | i | i | i | i | i | i | nt | nt | nt | nt | nt | nt
CNC(=O)COC(=O)c1cc(-c2ccco2)nc2ccccc12 | 3.55µM | ? | 79.4µM | 11.2µM | 50.1µM | 25.1µM | 28.2 | i | ? | 99.9 | 21.2 | 19 | FEN1 inh-2=?;WRN helicase inh-2=15.2µM;TO displacement=i;BLM counter=4.82µM
O=C(CN1C(=O)CCc2cc(S(=O)(=O)N3CCOCC3)ccc21)Nc1cccc(C(F)(F)F)c1 | i | i | nt | i | i | i | nt | nt | nt | nt | nt | nt
COc1ccccc1CNC(=O)Cc1c(C)c2cc3c(C)coc3c(C)c2oc1=O | ? | i | nt | i | i | i | nt | nt | nt | nt | nt | nt
Cc1nc(C)c(C(=O)Nc2ncc([N+](=O)[O-])s2)o1 | 16µM | 18µM | ? | 8.9µM | i | ? | 35 | i | i | 100 | nt | ? | Pol kappa inh-2=30
COCCn1c(=O)sc2ccccc2c1=O | i | i | ? | i | i | i | nt | nt | nt | nt | nt | nt | WRN helicase inh-2=i;TO displacement=i;BLM counter=i
O=C(CSc1n[nH]c(-c2ccccc2)n1)c1ccc(O)c(O)c1 | 15.8µM | 17.8µM | 15.8µM | 39.8µM | i | 25.1µM | 31.6 | i | ? | i | nt | nt | WRN helicase inh-2=19.2µM;TO displacement=i;BLM counter=19.2µM
Cc1ccc(-c2cc(-c3ccco3)c(C#N)c(=O)[nH]2)cc1 | 11.2µM | ? | 31.6µM | 28.2µM | ? | ? | 22.4 | i | i | 96.4 | 21.2 | 15.1 | FEN1 inh-2=67.5
Cc1c(Cc2ccccc2)c(=O)oc2c(O)c(O)ccc12 | 12.6µM | 8.91µM | 28.2µM | ? | ? | ? | 5.01 | i | i | nt | nt | nt | WRN helicase inh-2=6.81µM;TO displacement=i;BLM counter=6.81µM
COc1ccc(-c2cc(C(=O)OCC(=O)N3CCOCC3)c3ccccc3n2)cc1 | nt | i | i | i | i | i | nt | nt | nt | nt | nt | nt
O=c1cc(CN2CCN(c3ccccc3F)CC2)c2ccccc2o1 | nt | nt | i | nt | nt | nt | nt | nt | nt | nt | nt | nt
Cc1ccc(OCC(=O)c2c(N)n(C)c(=O)n(C)c2=O)c([N+](=O)[O-])n1 | nt | 10µM | 45µM | 11µM | ? | 35µM | nt | nt | nt | nt | 34 | 30 | Pol kappa inh-2=11;WRN helicase inh-2=17µM;TO displacement=i;BLM counter=4.8µM
O=C(Nc1cccc(-c2cnc3ccccc3n2)c1)c1cccc(NC(=O)c2ccco2)c1 | ? | i | ? | i | i | i | nt | nt | nt | nt | nt | nt | WRN helicase inh-2=i;TO displacement=i;BLM counter=?
CCOc1cc(C(=O)N/N=C/C2CC=CCC2)cc(OCC)c1OCC (configuration not stated) | i | i | i | i | i | i | nt | nt | nt | nt | nt | nt
N/C(=N\c1nc(CSc2nnnn2-c2ccccc2)cc(=O)[nH]1)Nc1ccccc1 | i | nt | nt | nt | nt | nt | nt | nt | nt | nt | nt | nt
